In PubChem BioAssay AID602281 (The Scripps Research Institute Molecular Screening Center, 2012):
Hit rate of the full screen: of about 360,000 compounds, about 2,900 (0.81%) were called active. For the sample, actives were picked, then their nearest neighbours and some compounds at random. Values without a mark were called inactive.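 The calls were made as follows: active = inhibition above the mean inhibition across every tested compound plus 3 SD (cut at about 22% in these data); inactive = the rest.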

Molecular target: Perilipin-5 (Homo sapiens) + 1-acylglycerol-3-phosphate O-acyltransferase ABHD5 (Homo sapiens) (UniProt Q00G26+Q8WTS1)
Sequence (Q00G26 whole entry, looked up): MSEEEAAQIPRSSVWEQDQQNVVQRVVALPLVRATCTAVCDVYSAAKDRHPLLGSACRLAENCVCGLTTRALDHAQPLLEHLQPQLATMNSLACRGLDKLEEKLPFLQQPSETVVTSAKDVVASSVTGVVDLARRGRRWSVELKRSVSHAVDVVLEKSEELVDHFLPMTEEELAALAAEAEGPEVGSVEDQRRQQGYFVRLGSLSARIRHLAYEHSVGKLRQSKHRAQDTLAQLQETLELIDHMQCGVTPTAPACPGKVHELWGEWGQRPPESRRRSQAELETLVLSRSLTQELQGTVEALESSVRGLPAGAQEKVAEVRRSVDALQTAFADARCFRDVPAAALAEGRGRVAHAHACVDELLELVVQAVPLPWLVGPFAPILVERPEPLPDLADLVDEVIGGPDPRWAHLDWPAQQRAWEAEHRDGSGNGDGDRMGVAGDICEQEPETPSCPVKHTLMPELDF
Sequence (Q8WTS1 whole entry, looked up): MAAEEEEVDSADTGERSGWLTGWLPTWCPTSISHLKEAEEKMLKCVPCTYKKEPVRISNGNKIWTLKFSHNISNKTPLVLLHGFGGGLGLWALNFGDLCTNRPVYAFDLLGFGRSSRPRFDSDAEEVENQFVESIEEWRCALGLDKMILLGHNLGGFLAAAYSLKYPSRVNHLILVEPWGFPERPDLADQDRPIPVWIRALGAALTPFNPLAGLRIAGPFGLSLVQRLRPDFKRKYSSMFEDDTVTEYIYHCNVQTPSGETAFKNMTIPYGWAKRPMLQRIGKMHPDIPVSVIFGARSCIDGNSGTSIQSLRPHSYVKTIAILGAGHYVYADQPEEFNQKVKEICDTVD
Test: blockers of ABHD5 binding to perilipin-5 – cell lysate, split luciferase complementation, luminescence, primary screen (AID 602281);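 also: 0% = DMSO only wells and the 100% control is not disclosed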
Settings: Split G. princeps luciferase complementation, 4 h, at 4 µM, stronger effect = higher value

| Compound | inhibition |
| --- | --- |
| Cc1ccc(OCC(=O)c2cc(C)n(Cc3ccco3)c2C)c([N+](=O)[O-])n1 | 4.39% |
| COC(=O)[C@@]12C[C@@H](CC(=O)NCc3cccc(C(F)(F)F)c3)C(=O)N(Cc3ccco3)C1=CCC(C)(C)C2 | -1.98% |
| c1ccc(CCc2ccccn2)cc1 | -3.97% |
| O=C(C(=O)N1CCc2ccccc2C1)c1c[nH]c2ccccc12 | 0.81% |
| O=C(CNc1ccc(F)cc1F)NC(=O)NCc1ccco1 | -0.2% |
| Cc1ccc(C(c2sc3nc(C)nn3c2O)N2CCN(c3ccc(F)cc3)CC2)cc1 (stereo not given) | -0.55% |
| COc1ccccc1C(=O)c1ccccc1C(=O)c1ccccc1 | -6.91% |
| CN(C)CCOc1cccc(Br)c1 | -5.46% |
| O=C(Cn1nc(CNc2ccc(Cl)cc2)[n+]2c1CCCCC2)c1ccc(Cl)cc1 | 28.2% (active) |
| COc1ccc(-n2cc(CNC3CCOCC3)c(-c3cccc(F)c3)n2)cc1 | 24.7% (active) |
| CCCN1CCn2c3c(c4cc(Br)ccc42)CCCC31 (stereo not given) | -7.51% |
| O=C(Nc1ccccc1Cl)/C(Cl)=C(\Cl)S(=O)c1ccccc1 (stereo not given) | 81.7% (active) |
| O=C(Cn1nc(C(=O)O)c2ccccc2c1=O)Nc1ccc(F)cc1 | 4.56% |
| C[C@@H]1C[C@@H]2O[C@H]2/C=C\C=C\C(=O)Cc2c(Cl)c(O)cc(O)c2C(=O)O1 | 27.7% (active) |
| O=C(/C=C/Sc1ncn[nH]1)c1ccc(Cl)cc1 | 57.9% (active) |
| O=[N+]([O-])c1ccc(N=NNc2ccc([N+](=O)[O-])cc2)cc1 | -4.36% |
| O=C(COC(=O)c1ccc(F)c(S(=O)(=O)N2CCOCC2)c1)NCc1ccc2c(c1)OCO2 | 2.94% |
| Cc1cc2nc(-c3ccco3)c(Cc3cccc(F)c3)n2c(C)c1Br | 23.1% (active) |
| Cc1c(NC(=O)c2cc(-c3ccc(Cl)s3)nc3ccccc23)c(=O)n(-c2ccccc2)n1C | 0.07% |
| O=C(O)c1ccc2c(c1)C(=O)N(c1ccc(/C=C/C(=O)c3ccccc3)cc1)C2=O | 50.4% (active) |
| O=S(=O)(NCc1cccnc1)c1ccc(Cl)nc1 | 5.93% |
| CC(C)c1ccc2oc(=O)cc(CN3CCN(Cc4ccccc4)CC3)c2c1 | -1.39% |
| CCc1ccccc1NC(=O)c1cc(-c2ccc3c(c2)OCO3)on1 | -4.14% |
| COc1cc(OC)cc(C(=O)NNC(=O)CNC(=O)c2ccc(Br)o2)c1 | 1.69% |
| CCC(=O)Nc1ccc(C(=O)CSc2nnc(CNc3ccc(Cl)cc3)o2)cc1OC | -15.2% |

| Compound | inhibition |
| --- | --- |
| C(=C\c1ccccc1)/CSc1nnc(-c2cccnc2)n1Cc1ccco1 | 7.27% |
| CCc1nnc(NC(=O)c2ccco2)s1 | 3.45% |
| COc1ccc(CNC(=O)c2c[nH]c3c(OC)cc(OC)cc3c2=O)cc1 | -1.89% |
| Cc1ccc(CN2C(=O)CCC2C(=O)NCCCN2CCCCC2C)cc1 (stereo not given) | 1.42% |
| COc1cc(CNCCN(C)C)ccc1OCc1c(F)cccc1Cl | 11.6% |
| CC(=O)NC1CCN(CC(=O)Nc2nccs2)CC1 | 6.01% |
| CSc1nc(N(C)NC(=O)c2cccc(C)c2)c2ccccc2n1 | -6.13% |
| COc1ccc(C(=O)COC(=O)CN2C(=O)C3CC=CCC3C2=O)c(OC)c1 (stereo not given) | -4.32% |
| COc1ccc(OC)c(/C(C)=N\NC(=O)c2cc3cc(Cl)ccc3n2C)c1 | 5.51% |
| O=C(NCc1ccco1)c1cnn2c(C(F)(F)F)cc(-c3ccco3)nc12 | 3.22% |
| Cc1ccccc1CN1C[C@@H]2C[C@@H](c3ccc4nsnc4c3)N3CCC[C@@]23C1=O | 0.89% |
| CCN(C(=O)c1ccc(Br)cc1)c1ccccc1 | 0.98% |
| CC(C)c1ccccc1OCC(O)CN(CC(O)COc1cccc2ccccc12)C(C)C (stereo not given) | 8.09% |
| COCCNc1nnc(SCC(=O)NNC(=O)c2ccco2)s1 | 0.13% |
| COc1ccccc1-n1nnnc1S(=O)(=O)Cc1ccc(Cl)cc1 | 27.5% (active) |
| CC(C)C1Cc2[nH][nH]c(=O)c2C(c2ccc(Cl)cc2)O1 (stereo not given) | 4.21% |
| Fc1ccc(Nc2nnns2)cc1 | -1.08% |
| CC1CSc2nnc(CCc3ccccc3)n21 (stereo not given) | 0.6% |
| COc1ccc(CN2CCN(Cc3cn(C)nc3-c3ccccc3)CC2CCO)c(C)c1C (stereo not given) | 8.28% |
| O=C(Nc1nnc(Cc2ccc(Cl)cc2)s1)c1cccnc1 | 10% |
| CCOCCCNC(=O)c1ccc(CS(=O)(=O)c2cccc(C(F)(F)F)c2)o1 | 9.27% |
| CCCc1cc(-c2n[nH]c(=S)n2CC)c2ccccc2n1 | -2.69% |
| CCOc1ccc(NC(=O)CN(C)CC(=O)Nc2cccc(Cl)c2C)cc1OCC | -2.27% |
| CCOC(=O)C(=Cc1ccccc1OC)C(=O)OCC | 35.8% (active) |
| CC1(C(=O)NCc2ccc3c(c2)OCO3)CCN1C(=O)Cc1cccc2ccccc12 (stereo not given) | 0.84% |
